Data on twelve compounds can be found in PubChem BioAssay.

For some of these results: Potency and affinity values are given separately. Calls of active or inactive are those of the source.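 The calls were made as follows, unless noted: active = primary screen active and over 50% activation in each of two duplicate runs; inactive = the rest.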

As usually defined, the inhibition is the change of the read-out against control, counted positive when it falls.

Assay [1] concerns TRPC4 beta (transient receptor potential cation channel C4), mouse. As to the kind of experiment: TRPC4 cation channel opening, retest – cell-based, Fluo4 calcium, HEK293 TRPC4beta/mu-opioid, duplicates, 10 µM, confirmation (AID 2426;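 active = fluorescence ratio normalized to control raised more than 50% in primary screen plus both repeat runs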;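 as to activation: percent rise of integrated ratio over buffer wells lacking compound which define 0%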). To be noted: Fluo4 calcium fluorescence, at 10 µM; hits give high values.
Assay [2] concerns transient receptor potential cation channel C4 beta (TRPC4), mouse. The assay is described as follows: TRPC4 cation channel opening, second retest – cell-based, second round, Fluo4, HEK293 TRPC4beta/mu-opioid, 1 µM, confirmation (AID 2461).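 As to activation: 0% = wells without test compound as baseline of integrated fluorescence ratio.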 To be noted: Fluo4 calcium fluorescence, at 1 µM; hits give high values.
Assay [3] has as its system TRPC4 (transient receptor potential cation channel C4 beta), mouse. The assay is described as follows: potentiation of DAMGO EC20 TRPC4 response – cell-based, second round, Fluo-4, HEK293 TRPC4beta/mu-opioid, 1 µM, confirmation (AID 2554;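 active = primary screen hit whose fluorescence ratio, in both repeats, exceeds the weak agonist control mean by 3 SD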). As to conditions: DAMGO EC20, Fluo-4 calcium flux, at 1 µM; hits give high values.
Assay [4] relates to TRPC4 beta (transient receptor potential cation channel C4), mouse. The assay is described as follows: potentiation of DAMGO EC20 TRPC4 response – cell-based, Fluo-4, HEK293 TRPC4beta/mu-opioid, confirmation (AID 2555;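 active = primary screen hit whose calcium fluorescence ratio, in both repeats, exceeds the weak agonist control mean by 3 SD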). To be noted: DAMGO EC20, Fluo-4 calcium flux, at 10 µM; hits give high values. Background: Calcium flux is commonly read through the fluorescence of an indicator in the cells.

The target in assay [5] is Short transient receptor potential channel 4 (Mus musculus) (UniProt Q9QUQ5). As to the kind of experiment: blockers of DAMGO-evoked TRPC4 calcium flux – cell-based, Fluo4, HEK293 TRPC4beta/mu-opioid, confirmation (AID 2636;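 active = calcium signal cut by more than 3 SD below the full-agonist control yet still positive, in both repeats and the earlier primary screen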). As to conditions: at 10 µM; hits give high values.
Chain of Short transient receptor potential channel 4 (Mus musculus) (Q9QUQ5 whole entry, looked up): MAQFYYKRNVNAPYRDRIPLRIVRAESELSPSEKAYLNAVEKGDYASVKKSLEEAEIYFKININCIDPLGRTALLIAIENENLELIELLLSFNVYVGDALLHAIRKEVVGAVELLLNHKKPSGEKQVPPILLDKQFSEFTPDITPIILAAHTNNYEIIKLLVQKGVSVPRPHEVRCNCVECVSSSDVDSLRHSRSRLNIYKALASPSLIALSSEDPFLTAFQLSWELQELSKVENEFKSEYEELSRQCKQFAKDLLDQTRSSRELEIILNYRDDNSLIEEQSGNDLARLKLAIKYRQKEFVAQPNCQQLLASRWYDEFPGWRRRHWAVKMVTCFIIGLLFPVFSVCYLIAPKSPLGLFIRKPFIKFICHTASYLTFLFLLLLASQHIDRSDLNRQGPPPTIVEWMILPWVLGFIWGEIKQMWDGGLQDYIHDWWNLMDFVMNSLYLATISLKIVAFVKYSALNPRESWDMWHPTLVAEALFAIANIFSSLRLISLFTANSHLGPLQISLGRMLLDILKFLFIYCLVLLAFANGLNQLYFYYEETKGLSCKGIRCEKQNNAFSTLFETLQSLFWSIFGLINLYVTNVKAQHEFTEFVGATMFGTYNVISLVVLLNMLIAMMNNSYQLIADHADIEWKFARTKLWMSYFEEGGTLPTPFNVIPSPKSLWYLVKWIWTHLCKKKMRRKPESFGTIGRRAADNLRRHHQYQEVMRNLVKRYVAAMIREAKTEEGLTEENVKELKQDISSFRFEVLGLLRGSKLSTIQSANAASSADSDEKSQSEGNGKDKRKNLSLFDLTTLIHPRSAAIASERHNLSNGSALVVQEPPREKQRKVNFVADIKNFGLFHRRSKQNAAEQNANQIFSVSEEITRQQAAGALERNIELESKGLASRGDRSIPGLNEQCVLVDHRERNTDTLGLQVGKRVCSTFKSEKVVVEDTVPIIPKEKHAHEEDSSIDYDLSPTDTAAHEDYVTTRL
Assay [6] shares this target. The assay is described as follows: blockers of DAMGO-evoked TRPC4 calcium flux – cell-based, second round, Fluo4, HEK293 TRPC4beta/mu-opioid, 1 µM, confirmation (AID 2637;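 active = calcium signal ratio cut to more than 3 SD under the fully stimulated control mean yet still positive, in both repeats and the primary screen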;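 as to inhibition: percent of integrated ratio relative to wells lacking test compound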). As to conditions: at 1 µM; hits give high values.
The target is the same in assay [7]. The assay is described as follows: potentiation of DAMGO-evoked TRPC4 calcium signal – cell-based, HEK293 TRPC4/mu-opioid, Fluo-4 calcium, EC20 DAMGO, dose response (AID 434941;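 active = earlier screen potentiator hit that boosts the TRPC4 ion channel at some dose, with a dose response; inactive = no potentiation, no dose response, or not a prior hit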;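 also: calcium entry triggered by an EC20 dose of DAMGO at the co-expressed mu-opioid receptor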).
Assay [8] concerns the target Short transient receptor potential channel 6 (Mus musculus) (UniProt Q61143). The assay is described as follows: TRPC6 blockade by TRPC4 inhibitor hits – cell-based, HEK293, membrane potential dye, duplicate, selectivity assay for TRPC4 inhibitor project, confirmation (AID 434948;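 active = active in primary screen and both duplicates, each dropping signal beyond three positive-control SD with fluorescence still positive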). To be noted: HEK293 TRPC6, membrane potential dye fluorescence, at 10 µM, stimulated with maximal-effect acetylcholine; hits give high values.

The target is the same in assay [9]. The assay is described as follows: TRPC6 opening by TRPC4 activator hits – cell-based, HEK293, membrane potential dye, duplicate, selectivity assay for TRPC4 activator project, confirmation (AID 434950;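 active = membrane potential signal rise above negative control mean plus 3 SD in both duplicates, also active in the earlier TRPC4 screen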;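 as to activation: 0% = buffer only wells and 100% = acetylcholine maximal-effect wells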). As to conditions: HEK293 TRPC6, membrane potential fluorescence, at 10 µM; activation: hits give high values; outcome: activation.
Assay [10] shares this target. As to the kind of experiment: positive modulators of mouse TRPC6 channel – HEK293 cells, membrane potential dye, duplicate, selectivity assay for TRPC4 potentiator project, confirmation (AID 434952;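 active = compound raising the membrane signal above positive-control mean plus 3 SD in both repeats, and a primary screen hit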). To be noted: HEK293 TRPC6, membrane potential dye fluorescence, at 10 µM, maximal acetylcholine added after compound; hits give high values.
The target of assay [11] is Short transient receptor potential channel 4 (Mus musculus) (UniProt Q9QUQ5). The assay is described as follows: calcium flux activators in TRPC4/5HT1a cells, counter-screen for TRPC4 activator project, cell-based, second counter screen, HEK293 TRPC4/5HT1a, Fluo-4 (AID 434977;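 active = calcium signal rise above buffer-control mean plus 5 SD in both duplicates, and also a hit in the primary screen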;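 as to activation: plate controls were assay buffer for no effect and maximal serotonin response for full effect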). As to conditions: Fluo-4 calcium flux, at 10 µM; hits give high values.
A short description of assay [12]: serotonin-gated TRPC4 signal block – cell-based, second counter screen, HEK293 TRPC4/5HT1a, Fluo-4, counter-screen for TRPC4 inhibitor project, confirmation (AID 434978;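 active = primary screen active whose calcium signal fell more than 3 SD beyond the full-serotonin control mean in both duplicate plates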;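 as to outcome: serotonin given first at submaximal then at maximal dose after compound preincubation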). To be noted: Fluo-4 calcium flux, at 10 µM, serotonin added to trigger calcium flux; hits give high values. In general terms: A counterscreen serves to expose hits that act by an unwanted route or on another target.

Assay [13] concerns TRPC4 (mouse), co-expressed with 5HT1a in HEK293. As to the kind of experiment: enhancement of serotonin-evoked TRPC4 response – cell-based, second counter screen, HEK293 TRPC4/5HT1a, Fluo-4, counter-screen for TRPC4 potentiator project, confirmation (AID 434979;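 active = signal rise over 3 SD above mean of control wells given weak agonist, in both repeats and first screen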). To be noted: Fluo-4 calcium flux, at 10 µM, serotonin added at its EC20 dose; hits give high values.
Assay [14] can be described thus: nonspecific calcium rise without TRPC4 – cell-based, HEK293 mu-opioid receptor line, counter-screen for TRPC4 activator project, confirmation (AID 449723;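 active = hit in primary screen, with calcium signal over 5 SD above buffer well mean in both duplicates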;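 also: counter screen cells carry the mu-opioid receptor alone and lack TRPC4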). To be noted: HEK293 mu-opioid cells, Fluo-4 calcium fluorescence, at 10 µM; hits give high values.
Assay [15] is described as follows: nonspecific potentiation of DAMGO calcium response – cell-based, HEK293 mu-opioid receptor line, counter-screen for TRPC4 allosteric potentiator project, confirmation (AID 449724;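 active = calcium signal rise more than 3 SD above the low-dose agonist control mean, in both duplicate plates and the primary screen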;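 also: HEK293 cells carrying mu-opioid receptor only with no TRPC4 channel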). To be noted: HEK293 mu-opioid receptor cells, Fluo-4 calcium flux, at 10 µM, compound added before EC20 DAMGO stimulus; hits give high values.
A short description of assay [16]: nonspecific flux increase, KCNQ1-free cells – parental CHO cells, counter-screen for KCNQ1 potentiator project (AID 493006;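 active = duplicate-averaged activation above buffer control mean plus 5 SD of those controls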). As to conditions: parental CHO-K1 cells, FluxOR thallium flux, at 10 µM; hits give high values.
Assay [17] has as its target Potassium voltage-gated channel subfamily KQT member 1 (Homo sapiens) (UniProt P51787). The assay is described as follows: enhancement of KCNQ1 channel thallium flux – FluxOR thallium flux, CHO cells, duplicates, confirmation (AID 493007;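 active = potentiation averaged over duplicate wells exceeding buffer-only control mean by more than 3 SD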;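 also: cells depolarized by a potassium plus thallium sulfate stimulus after compound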). To be noted: KCNQ1 cell line, FluxOR thallium flux fluorescence, at 10 µM; hits give high values, % of reference activator effect, buffer zero.

In assay [18] the target is Potassium voltage-gated channel subfamily KQT member 2 (Rattus norvegicus) (UniProt O88943). The assay is described as follows: KCNQ2 thallium flux enhancement – KCNQ2-CHO-K1 cells, selectivity assay for KCNQ1 potentiator project (AID 493009;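 active = mean duplicate potentiation above the buffer control mean plus 5 SD of buffer wells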;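 also: assay conditions were tuned for KCNQ1 rather than KCNQ2 modulators; signal is max minus min fluorescence divided by baseline after thallium stimulus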). To be noted: FluxOR thallium flux fluorescence, at 10 µM; hits give high values, scaled: buffer 0, activator control 100.
Chain of Potassium voltage-gated channel subfamily KQT member 2 (Rattus norvegicus) (O88943 whole entry, looked up): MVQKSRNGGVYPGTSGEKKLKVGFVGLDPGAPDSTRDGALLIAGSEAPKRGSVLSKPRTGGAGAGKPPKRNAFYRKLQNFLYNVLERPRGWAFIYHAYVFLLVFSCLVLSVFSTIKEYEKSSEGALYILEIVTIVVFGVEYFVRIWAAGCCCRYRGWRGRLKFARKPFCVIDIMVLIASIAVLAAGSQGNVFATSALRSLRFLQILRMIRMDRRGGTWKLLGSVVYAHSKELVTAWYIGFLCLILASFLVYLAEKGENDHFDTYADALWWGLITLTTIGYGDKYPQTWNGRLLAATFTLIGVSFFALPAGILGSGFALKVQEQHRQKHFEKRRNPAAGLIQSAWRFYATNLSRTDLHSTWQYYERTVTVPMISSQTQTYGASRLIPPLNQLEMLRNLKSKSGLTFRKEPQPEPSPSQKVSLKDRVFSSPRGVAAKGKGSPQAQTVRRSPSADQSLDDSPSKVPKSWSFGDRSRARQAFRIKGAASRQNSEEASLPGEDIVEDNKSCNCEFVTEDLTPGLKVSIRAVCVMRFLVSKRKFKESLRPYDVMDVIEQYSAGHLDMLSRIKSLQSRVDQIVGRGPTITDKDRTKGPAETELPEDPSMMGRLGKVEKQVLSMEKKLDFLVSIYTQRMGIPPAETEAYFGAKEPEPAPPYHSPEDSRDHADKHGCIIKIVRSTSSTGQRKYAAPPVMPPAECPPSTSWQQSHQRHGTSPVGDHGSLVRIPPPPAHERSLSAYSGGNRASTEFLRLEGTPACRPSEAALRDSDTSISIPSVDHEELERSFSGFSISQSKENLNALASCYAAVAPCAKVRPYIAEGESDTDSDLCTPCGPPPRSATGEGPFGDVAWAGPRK
In assay [19] the target is Potassium voltage-gated channel subfamily KQT member 1 (Homo sapiens) (UniProt P51787). The assay is described as follows: KCNQ1 activators by electrophysiology – IonWorks patch clamp, KCNQ1-CHO cells, orthogonal assay for KCNQ1 potentiator project, confirmation (AID 493184;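 active = current rise at least 3 SD above the untreated control mean in each of two repeat wells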). To be noted: automated patch clamp current, at 10 µM; hits give high values. Background: Patch clamp records ionic current or voltage across a cell membrane.
Chain of Potassium voltage-gated channel subfamily KQT member 1 (Homo sapiens) (P51787 whole entry, looked up): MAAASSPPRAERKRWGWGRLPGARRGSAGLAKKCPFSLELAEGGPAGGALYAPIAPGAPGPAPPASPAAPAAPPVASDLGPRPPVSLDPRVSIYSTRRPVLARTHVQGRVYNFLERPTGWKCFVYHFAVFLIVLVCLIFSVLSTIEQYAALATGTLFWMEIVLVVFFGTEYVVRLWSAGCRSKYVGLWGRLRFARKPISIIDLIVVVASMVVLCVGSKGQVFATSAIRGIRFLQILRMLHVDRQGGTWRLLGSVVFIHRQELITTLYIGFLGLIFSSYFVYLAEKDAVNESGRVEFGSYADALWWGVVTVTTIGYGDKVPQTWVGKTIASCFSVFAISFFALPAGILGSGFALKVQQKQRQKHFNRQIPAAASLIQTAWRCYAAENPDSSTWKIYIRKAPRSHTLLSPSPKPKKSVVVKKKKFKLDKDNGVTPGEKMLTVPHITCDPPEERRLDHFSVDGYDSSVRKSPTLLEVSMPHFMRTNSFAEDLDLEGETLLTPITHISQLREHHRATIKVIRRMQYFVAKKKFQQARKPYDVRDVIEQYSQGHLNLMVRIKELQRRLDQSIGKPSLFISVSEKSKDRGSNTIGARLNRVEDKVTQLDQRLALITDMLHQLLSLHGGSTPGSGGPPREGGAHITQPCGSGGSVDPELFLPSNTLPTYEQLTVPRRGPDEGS

Chain of Short transient receptor potential channel 6 (Mus musculus) (Q61143 whole entry, looked up): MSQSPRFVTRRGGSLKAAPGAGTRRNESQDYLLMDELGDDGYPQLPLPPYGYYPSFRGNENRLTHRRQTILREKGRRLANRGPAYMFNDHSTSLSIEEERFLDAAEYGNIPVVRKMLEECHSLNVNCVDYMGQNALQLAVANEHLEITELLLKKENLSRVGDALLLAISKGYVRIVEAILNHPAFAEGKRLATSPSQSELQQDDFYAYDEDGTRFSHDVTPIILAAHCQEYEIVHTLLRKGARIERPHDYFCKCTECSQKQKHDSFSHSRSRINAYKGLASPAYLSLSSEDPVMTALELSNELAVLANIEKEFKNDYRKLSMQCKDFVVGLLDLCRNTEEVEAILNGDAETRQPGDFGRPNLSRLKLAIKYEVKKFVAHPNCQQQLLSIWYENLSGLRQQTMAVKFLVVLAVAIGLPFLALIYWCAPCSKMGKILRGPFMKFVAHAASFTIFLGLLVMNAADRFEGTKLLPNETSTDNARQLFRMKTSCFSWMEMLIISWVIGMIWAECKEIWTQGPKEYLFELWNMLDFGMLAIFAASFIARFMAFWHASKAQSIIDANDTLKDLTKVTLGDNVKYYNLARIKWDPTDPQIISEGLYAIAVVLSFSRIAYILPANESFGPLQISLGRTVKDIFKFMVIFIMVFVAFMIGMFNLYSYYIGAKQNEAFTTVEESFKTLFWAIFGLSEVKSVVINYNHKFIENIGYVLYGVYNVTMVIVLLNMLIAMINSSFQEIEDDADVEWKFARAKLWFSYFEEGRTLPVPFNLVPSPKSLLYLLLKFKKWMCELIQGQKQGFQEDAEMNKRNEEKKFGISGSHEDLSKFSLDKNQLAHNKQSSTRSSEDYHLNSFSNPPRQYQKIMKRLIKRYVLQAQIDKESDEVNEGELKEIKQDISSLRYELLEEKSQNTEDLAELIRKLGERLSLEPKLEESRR

Consider `CC(NCc1cc(Br)ccc1OCC(=O)NCc1ccccc1)c1ccccc1` (centres undefined), for which the result in [1], in assay [2], in assay [3], in [4], in assay [6] and in assay [7] was inactive. The outcome in assay [8], in [10], in [11], in assay [13], in assay [14] and in assay [15] was inactive. Besides, the inhibition in [5] is 100% (active); in assay [12], 35.1% (active). Further, the activation in [9] is 55% (active).
`CCOC(=O)C1(CC2CC2)CCN(Cc2ccc3cccc(F)c3n2)CC1`: the activation in assay [1] is 129% (active); in assay [9] it was 50.5% (active); in assay [11], 19.5% (active). The result in [2], in assay [3], in assay [4], in assay [6], in assay [7] and in [8] was inactive. Moreover, the outcome in assay [10], in [13], in [14] and in [15] was inactive. Moreover, the inhibition was 89% (active) in [5] and 30.9% (active) in assay [12].
Consider `COc1ccc(/C=C/C(=O)Nc2ccccc2C(=O)NCC(c2ccc(OC)cc2)N(C)C)cc1` (centres undefined), for which the result in assay [1], in [2], in [3], in [4], in assay [7] and in assay [8] was inactive. The compound was classed as inactive in assay [9], in assay [10], in assay [11], in [12], in assay [13] and in [14]. In addition, the result in assay [15] was inactive. The inhibition in assay [5] is 101% (active); in assay [6], 81% (active).
With `Cc1c(C(=O)N(Cc2cccs2)C2CCS(=O)(=O)C2)oc2ccccc12` (centres undefined), the outcome in [1], in assay [2], in assay [3], in assay [4], in assay [6] and in [7] was inactive. Also, the call in assay [8], in assay [10], in [11], in assay [12], in assay [13] and in assay [14] was inactive. For the same compound, the result in assay [15] was inactive. The inhibition in assay [5] was 97% (active). Moreover, in assay [9], the activation is 56.5% (active).
`CN(C)CCCN(C(=O)c1ccc(S(=O)(=O)N(C)C)cc1)c1nc2ccc(F)cc2s1`: the activation in assay [1] is 59% (active). For the same compound, the result in assay [2], in [3], in [4], in assay [5], in assay [7] and in assay [8] was inactive. Besides, the result in assay [9], in [10], in [11], in [12], in assay [13] and in [14] was inactive. The outcome in assay [15] was inactive. Further, in assay [6], the inhibition was 37% (active).
With `OC1(c2ccccc2)CN(c2ccccc2)C2=[N+]1CCS2` (centres undefined), the result in assay [1], in [2], in [3], in [4], in [6] and in [7] was inactive. Moreover, the compound was called inactive in assay [8], in assay [10], in [11], in assay [12], in assay [13] and in [14]. In addition, in assay [15], the outcome was inactive. In addition, the inhibition in [5] was 89% (active). Also, in assay [9], the activation is 34% (active).
`CCn1c(SCC(=O)c2cc(C)n(CC3CCCO3)c2C)nc2ccccc21` (centres undefined): the result in assay [1], in assay [2], in assay [3], in [4], in assay [6] and in assay [7] was inactive. Further, the call in assay [8], in assay [10], in assay [11], in [12], in assay [13] and in assay [14] was inactive. In addition, in assay [15], the outcome was inactive. The inhibition in assay [5] is 69% (active). Besides, in assay [9], the activation is 65% (active).
With `C/C(=N/NC(=O)c1ccc(Cn2cccn2)o1)c1cccc(NC(=O)c2ccncc2)c1`, the results for the activation in assay [1], in [9] and in assay [11] were 100% (active), 49% (active) and 11.3% (active), respectively. Besides, the result in assay [2], in assay [3], in [4], in assay [6], in [7] and in assay [8] was inactive. Besides, the result in assay [10], in assay [12], in assay [13], in [14] and in [15] was inactive. The inhibition in assay [5] was 97% (active).
With `COc1cccc(CNCc2ccccn2)c1OC`, the outcome in [1], in assay [3], in assay [4], in [5], in assay [6] and in assay [7] was inactive. In addition, the compound was classed as inactive in [8], in [10], in [11], in assay [12], in [13] and in assay [14]. Also, the outcome in assay [15] was inactive. Also, the activation in assay [2] was 56% (active); in [9], 40% (active).
As to `OCC1(CC2CCCCO2)CCN(Cc2nc3ccccc3[nH]2)CC1` (centres undefined), the result in assay [1], in assay [2], in assay [3], in assay [4], in [6] and in assay [7] was inactive. Besides, the call in assay [8], in assay [10], in assay [11], in assay [12], in assay [13] and in assay [14] was inactive. In addition, in [15], the outcome was inactive. Moreover, the inhibition in assay [5] was 67% (active). The activation in [9] is 26.5% (active).
For `O=c1c2ccccc2[nH]c(=S)n1Cc1cccnc1`, the result in assay [1], in assay [2], in assay [3], in assay [4], in assay [6] and in assay [7] was inactive. The outcome in [8], in assay [9], in assay [10], in assay [11], in [12] and in assay [13] was inactive. Further, the result in [14] and in [15] was inactive. For the same compound, in assay [5], the inhibition was 94% (active).
Take `COc1ccc(CNC(=O)c2cc3c(=O)n4ccccc4nc3n(CC3CCCO3)c2=N)cc1` (centres undefined): the result in [16], in assay [17], in assay [18] and in assay [19] was inactive.
